Assay results from a collection of fitness landscapes (doi:10.1126/science.1257360).
Whole data set: some 140,000 sequences, median “enrichment ratio after two sorts for PhoP signalling” near 0, cut for the highest 2% near 11. Only a selection was taken, and the highest values are over-represented in it overall.

B1: PhoQ; a variant is named by its letters at X, in order, P23837 (parent)
chain: MKKLLRLFFPLSLRVRFLLATAAVVLVLSLAYGMVALIGYSVSFDKTTFRLLRGESNLFYTLAKWENNKLHVELPENIDKQSPTMTLIYDENGQLLWAQRDVPWLMKMIQPDWLKSNGFHEIEADVNDTSLLLSGDHSIQQQLQEVREDDDDAEMTHSVAVNVYPATSRMPKLTIVVVDTIPVELKSSYMVWSWFIYVLSANLLLVIPLLWVAAWWSLRPIEALAKEVRELEEHNRELLNPATTRELTSLVRNLNRLLKSERERYDKYRTTLTDLTHSLKTPLXXLQXXLRSLRSEKMSVSDAEPVMLEQISRISQQIGYYLHRASMRGGTLLSRELHPVAPLLDNLTSALNKVYQRKGVNISLDISPEISFVGEQNDFVEVMGNVLDNACKYCLEFVEISARQTDEHLYIVVEDDGPGIPLSKREVIFDRGQRVDTLRPGQGVGLAVAREITEQYEGKIVAGESMLGGARMEVIFGRQHSAPKDE

Variants of: B1
Assay: enrichment ratio after two sorts for PhoP signalling (ratio (wild type AVST 3.29)); higher = more functional
Conditions: with PhoP (E. coli)

Variant	enrichment ratio
VCDC	≤ 0.25
KHCF	≤ 0.25
TKQF	≤ 0.25
VNQI	≤ 0.25
MAYK	≤ 0.25
MAYF	16.5
FDYV	≤ 0.25
MEYF	≤ 0.25
MAYI	21.1
NAYE	≤ 0.25
MEYE	≤ 0.25
FDYF	≤ 0.25
MAYV	15.4
MAAY	≤ 0.25
MAYE	33.3
NAYV	≤ 0.25
MGDQ	≤ 0.25
VFQR	≤ 0.25
GVSL	5.42
GQSH	≤ 0.25
YRWT	≤ 0.25
FKMN	≤ 0.25
IMAN	≤ 0.25
KAYN	≤ 0.25

Variant	enrichment ratio
MAHE	≤ 0.25
MAYN	16.6
MAYM	9.25
MAHI	24.7
MAHF	9.56
LMFI	≤ 0.25
VDKC	≤ 0.25
PFWD	3.08
SWFV	≤ 0.25
FCIG	≤ 0.25
AKMH	12
ATTH	8.31
ATMH	12.3
AIMH	4.85
HKMH	≤ 0.25
ATCH	≤ 0.25
QGLS	3.82
LDNH	≤ 0.25
QEIS	≤ 0.25
MEIS	13.8
MEIV	6.05
TEIV	≤ 0.25
TEIS	11.4
NEIS	≤ 0.25

Variant	enrichment ratio
FGMP	≤ 0.25
MYAF	≤ 0.25
NHMV	≤ 0.25
NHMI	≤ 0.25
THMI	26.1
SHMI	5.85
NEMI	29
THMV	8.19
NEMS	≤ 0.25
NEMD	≤ 0.25
NEMV	14.8
DIIV	≤ 0.25
DPWI	≤ 0.25
ARSS	0.56
QLGI	≤ 0.25
HQLC	≤ 0.25
HNDG	≤ 0.25
HGKL	≤ 0.25
YTLC	11.3
ATLC	13.2
AILC	7.86
HKLC	≤ 0.25
YYLC	≤ 0.25
KQLC	≤ 0.25

Variant	enrichment ratio
SALC	12
IILC	≤ 0.25
TKLC	19.8
FTLC	6.55
MKLC	≤ 0.25
AYLC	0.263
KVHY	≤ 0.25
RTKV	≤ 0.25
APDH	≤ 0.25
RGMG	≤ 0.25
SGLC	20.7
ADLC	3.37
LWLC	≤ 0.25
KYLC	≤ 0.25
SWLC	≤ 0.25
TDLC	11.7
SPLC	≤ 0.25
STLC	13.2
KDLC	≤ 0.25
DFLC	≤ 0.25
SCLC	12.4
SGNS	≤ 0.25
HWIF	≤ 0.25
MFWN	≤ 0.25

Variant	enrichment ratio
AMSS	9.96
WMWY	≤ 0.25
LTLC	≤ 0.25
SKLC	12.6
TTLC	14.4
SKTC	11.1
SLLC	7.49
SRLC	≤ 0.25
SNLC	11.3
SELC	20.4
GTLC	10
SFLC	4.52
TPLC	≤ 0.25
SKKC	≤ 0.25
VGMT	≤ 0.25
NFAS	≤ 0.25
AWLG	≤ 0.25
PRVI	≤ 0.25
THYW	≤ 0.25
ELGT	≤ 0.25
FGYD	≤ 0.25
EVSM	7.73
SRGY	≤ 0.25
SNNM	13.1

Variant	enrichment ratio
SLNM	≤ 0.25
SNGY	12.6
STNM	11.4
SNGM	15.3
SNNY	8.91
SNGS	9.33
SNGD	≤ 0.25
SNRM	≤ 0.25
SQNM	1.65
YTNM	≤ 0.25
RSCE	≤ 0.25
QIIS	≤ 0.25
TQLR	2.23
LNRD	0.657
EFTP	≤ 0.25
NIED	≤ 0.25
HGTL	6.22
SVCE	2.84
SVCM	14.2
SYCM	≤ 0.25
MTCM	12.2
SDCM	17.2
FDCM	≤ 0.25
SVCK	9.8

Variant	enrichment ratio
SRCM	9.77
SPCM	≤ 0.25
SECM	38.2
MTCK	≤ 0.25
MHCM	≤ 0.25
KPWY	≤ 0.25
TYSW	≤ 0.25
HHAG	≤ 0.25
IFAS	≤ 0.25
MQIG	≤ 0.25
NTCM	≤ 0.25
PLCM	≤ 0.25
WLCM	≤ 0.25
YHCM	≤ 0.25
FTCM	7.68
RTCM	≤ 0.25
TTCM	24.5
STCM	13.3
YTCM	11.5
ITCM	1
SLCM	16.9
LTCM	≤ 0.25
RMAR	≤ 0.25
LPWH	≤ 0.25

Variant	enrichment ratio
KMFP	≤ 0.25
IDIW	≤ 0.25
DRHH	≤ 0.25
ITAF	≤ 0.25
TAVC	1.35
YATV	≤ 0.25
TATV	13.6
TAVG	≤ 0.25
NAMN	≤ 0.25
KAMN	≤ 0.25
TAMN	59.7
TAMG	17.2
KATV	≤ 0.25
TANV	17.9
YANV	≤ 0.25
KANV	≤ 0.25
YFEP	≤ 0.25
NMRI	≤ 0.25
YHGP	≤ 0.25
TWHF	≤ 0.25
LTFD	≤ 0.25
HWNR	≤ 0.25
WEAV	≤ 0.25
KAMP	≤ 0.25

Variant	enrichment ratio
WWAY	≤ 0.25
LLHT	≤ 0.25
HMSL	≤ 0.25
PQVE	≤ 0.25
HHWE	≤ 0.25
IAGF	≤ 0.25
TAQF	14
YAGF	≤ 0.25
LQQF	≤ 0.25
TAMV	14.2
TAVA	≤ 0.25
TAQS	14.2
TAGF	13.2
TAHF	10.3
TAPV	≤ 0.25
LQQS	≤ 0.25
TAMS	7.61
KVFQ	≤ 0.25
TFVR	≤ 0.25
QGQK	≤ 0.25
PHIC	≤ 0.25
NSGR	≤ 0.25
SWSS	≤ 0.25
AQVW	≤ 0.25

Variant	enrichment ratio
THPY	≤ 0.25
TAMF	19.6
TAVK	≤ 0.25
TAAF	18.4
IAMF	≤ 0.25
YAMF	≤ 0.25
TAWI	10.7
KAAF	≤ 0.25
TAWV	12.8
NAAF	≤ 0.25
DPRG	≤ 0.25
GCCQ	8.03
NNVY	≤ 0.25
MPPF	≤ 0.25
QTGS	0.628
SDDV	0.265
WLTS	≤ 0.25
AVVG	11.2
AVDH	≤ 0.25
AVCA	6.97
AVTG	11.3
AVMG	2.13
AVSI	13.1
HSNG	≤ 0.25

Variant	enrichment ratio
ERPM	≤ 0.25
QHPH	≤ 0.25
QLWM	12.6
QLCK	≤ 0.25
LVHC	15
QVDS	1.54
QVDN	11.3
TVDY	≤ 0.25
QVDY	11.3
LPHC	≤ 0.25
QLDN	≤ 0.25
QLNM	≤ 0.25
LNHC	≤ 0.25
FVDN	≤ 0.25
LLFG	≤ 0.25
YKSC	≤ 0.25
GCVC	≤ 0.25
HYNH	≤ 0.25
QADY	11.7
QSDK	≤ 0.25
KADY	≤ 0.25
QADS	3.89
QSDS	20.8
QRWG	≤ 0.25

Variant	enrichment ratio
KSDH	≤ 0.25
QSDA	7.1
QSDH	18.9
QSWG	18
QEDH	≤ 0.25
QPWG	≤ 0.25
QIRT	≤ 0.25
QYHW	≤ 0.25
CPHF	≤ 0.25
NKSG	≤ 0.25
VAGL	1.62
RRLA	≤ 0.25
QEAM	≤ 0.25
QPDI	≤ 0.25
QAAM	≤ 0.25
QSHI	15.9
KSDI	≤ 0.25
KNHV	≤ 0.25
KSHI	≤ 0.25
QSGV	3.83
QSHF	9.45
QSHV	11.3
QSAM	14.5
QSDI	14.8

Variant	enrichment ratio
SNHK	≤ 0.25
ELHR	≤ 0.25
RESM	≤ 0.25
NKRK	≤ 0.25
MWRP	≤ 0.25
GFQI	≤ 0.25
NFAP	≤ 0.25
QSWI	21.7
QRWA	≤ 0.25
QSGM	21.6
QSCK	≤ 0.25
QSWA	14.9
QPWA	≤ 0.25
QSTH	≤ 0.25
QSRM	≤ 0.25
QSWM	11.9
QSGD	≤ 0.25
QSPM	≤ 0.25
QSLA	≤ 0.25
